Results on 8 compounds are retold here after PubChem BioAssay (NCI).

The panel holds about 83,000 compounds, 20% with a hit somewhere; the sample as a whole holds those more often.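 Note: values are percent growth. 100 is the growth of untreated cells, values between 100 and 0 indicate rising inhibition; between -100 and 0 indicates cell death.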 Unmarked numbers belong to inactive results. Calls of active or inactive are those of the source. The calls were made as follows: active = growth percent below 10; inactive = the rest.

Test systems include NCI-H23 lung; NCI-H226 lung; NCI-H322M lung; HOP-62 NSCLC; HOP-92 NSCLC; NCI-H522 lung; 786-0 renal; COLO 205 colon; DU-145 prostate; K-562 leukemia; MALME-3M melanoma; MDA-MB-231 breast; RXF 393 renal; SF-268 CNS; SF-295 CNS; SF-539 CNS; UACC-257 melanoma; M14 melanoma; NCI-H460 lung; A549/ATCC NSCLC.
Common to all, as to experiment: NCI-60 one-dose screen, 48 h (100 = growth as untreated, 0 = no growth, -100 = all killed)
What all share (details): 10 µM unless noted

`Clc1ccccc1C(c1ccccc1)(c1ccccc1)n1ccnc1`: the growth was 41.9% with NCI-H23 lung; 29.2% with NCI-H226 lung; 61.8% in the assay on NCI-H322M lung; 34.3% in the assay with HOP-62 NSCLC; 19.7% with HOP-92 NSCLC; 28.1% in the assay on NCI-H522 lung. Moreover, the growth was 48.3% with 786-0 renal; 24% in the assay with COLO 205 colon; 60.1% with DU-145 prostate; 17% with K-562 leukemia; 39.7% in the assay with MALME-3M melanoma; 59.1% in the assay on MDA-MB-231 breast. In addition, the growth in the assay on RXF 393 renal was 23.6%; in the assay with SF-268 CNS, 57.5%; with SF-295 CNS, 19%; in the assay on SF-539 CNS, 52%; in the assay on UACC-257 melanoma it was 54.4%; in the assay on M14 melanoma it was 31%.
`Oc1c(C(Nc2ccccc2)c2ccccc2)ccc2cccnc12` (stereo not drawn): the growth with NCI-H23 lung is 51%; in the assay on NCI-H226 lung, 33.2%; in the assay with NCI-H322M lung it was 46.4%; with NCI-H460 lung, 20.7%; in the assay with HOP-92 NSCLC it was 19.9%; with NCI-H522 lung it was 4.85% (active). Besides, the growth in the assay with A549/ATCC NSCLC was 37.3%; with 786-0 renal, 39.3%; with COLO 205 colon it was 16.8%; with DU-145 prostate it was 57.8%; in the assay with K-562 leukemia, 32.1%; with MALME-3M melanoma, 87.6%. Further, the growth in the assay with RXF 393 renal was 74.9%; in the assay with SF-268 CNS, 33.4%; in the assay on SF-295 CNS, 6.25% (active); with SF-539 CNS, 27.2%; with UACC-257 melanoma it was 64.3%; in the assay on M14 melanoma, 45.8%.
Take `Nc1ccc(C(=O)/C=C/c2ccccc2)cc1`: the growth in the assay with NCI-H23 lung is 96.5%; with NCI-H226 lung it was 105%; with NCI-H322M lung, 90.8%; with NCI-H460 lung it was 100%; in the assay with HOP-92 NSCLC, 88.3%; with NCI-H522 lung, 80.8%. Moreover, the growth in the assay with A549/ATCC NSCLC is 91.5%; with 786-0 renal, 86.2%; with COLO 205 colon, 119%; with DU-145 prostate, 62.1%; with K-562 leukemia, 14.3%; in the assay on MALME-3M melanoma, 93.9%. For the same compound, the growth in the assay with MDA-MB-231 breast was 98.2%; in the assay on RXF 393 renal, 104%; with SF-268 CNS it was 85.8%; in the assay with SF-295 CNS it was 101%; in the assay with SF-539 CNS it was 102%; in the assay with UACC-257 melanoma, 108%. Moreover, the growth with M14 melanoma is 80.4%.
Consider `CCOC(=O)c1c(C)[nH]c2ccc(O)cc12`, for which the growth in the assay on NCI-H23 lung is 103%; in the assay on NCI-H226 lung it was 94.3%; in the assay with NCI-H322M lung it was 99.7%; in the assay with NCI-H460 lung, 98.3%; with HOP-92 NSCLC, 103%; in the assay with NCI-H522 lung, 52.7%. For the same compound, the growth in the assay on A549/ATCC NSCLC was 95.7%; in the assay on 786-0 renal, 100%; with COLO 205 colon, 113%; in the assay on DU-145 prostate, 106%; in the assay with K-562 leukemia it was 101%; with MALME-3M melanoma it was 103%. The growth was 96.7% in the assay on MDA-MB-231 breast; 109% in the assay with RXF 393 renal; 97.7% in the assay on SF-268 CNS; 111% with SF-295 CNS; 98.1% with SF-539 CNS; 92.9% in the assay on UACC-257 melanoma. Further, the growth with M14 melanoma was 101%.
For `CN(C)CCN(C)CC(C)(C)C(=O)/C=C/c1ccc(Cl)c(Cl)c1`, the growth with NCI-H23 lung was -83.2% [100 µM] (active); in the assay on NCI-H226 lung, -64.1% [100 µM] (active); in the assay on NCI-H322M lung, -98.4% [100 µM] (active); in the assay with NCI-H460 lung, -72.8% [100 µM] (active); in the assay on HOP-92 NSCLC it was -89.4% [100 µM] (active); in the assay with NCI-H522 lung, -89.5% [100 µM] (active). The growth is -82% [100 µM] (active) in the assay with A549/ATCC NSCLC; -93.6% [100 µM] (active) in the assay with 786-0 renal; -90.3% [100 µM] (active) with COLO 205 colon; -99.2% [100 µM] (active) in the assay on DU-145 prostate; -21.1% [100 µM] (active) in the assay with K-562 leukemia; -95.5% [100 µM] (active) in the assay on MALME-3M melanoma. The growth is -98% [100 µM] (active) in the assay on MDA-MB-231 breast; -95.1% [100 µM] (active) with RXF 393 renal; -54.8% [100 µM] (active) in the assay on SF-268 CNS; -97.9% [100 µM] (active) in the assay on SF-295 CNS; -99.3% [100 µM] (active) with SF-539 CNS; -90.4% [100 µM] (active) in the assay on UACC-257 melanoma. Besides, the growth with M14 melanoma is -92% [100 µM] (active).
Regarding `COC(=O)c1cc([N+](=O)[O-])cc([N+](=O)[O-])c1Cl`, the growth was 98.3% with NCI-H23 lung; 102% with NCI-H226 lung; 106% with NCI-H322M lung; 102% in the assay with HOP-62 NSCLC; 99.7% in the assay on HOP-92 NSCLC; -74% (active) in the assay with NCI-H522 lung. Besides, the growth is 101% in the assay with A549/ATCC NSCLC; 102% with 786-0 renal; -64.1% (active) in the assay on COLO 205 colon; 66.1% in the assay with DU-145 prostate; 15.2% in the assay with K-562 leukemia; 49.5% in the assay with MALME-3M melanoma. Moreover, the growth in the assay on MDA-MB-231 breast was 105%; in the assay on RXF 393 renal it was 91.4%; in the assay on SF-295 CNS, 101%; in the assay with SF-539 CNS, 102%; in the assay with UACC-257 melanoma it was 70.4%; in the assay on M14 melanoma it was 20.5%.
Take `CCCCCCCCCCCC[n+]1ccc(CCCCCCCCC)cc1`: the growth in the assay with NCI-H23 lung is -80.8% (active); with NCI-H226 lung it was -65.2% (active); with NCI-H322M lung it was 56.1%; in the assay on NCI-H460 lung, -63.6% (active); in the assay on HOP-92 NSCLC, -55.5% (active); in the assay on NCI-H522 lung, -33.1% (active). Moreover, the growth was -44.8% (active) with A549/ATCC NSCLC; -85.1% (active) in the assay on 786-0 renal; -76.5% (active) in the assay on COLO 205 colon; -83.6% (active) in the assay with DU-145 prostate; -37.4% (active) with K-562 leukemia; -76.4% (active) with MALME-3M melanoma. The growth in the assay on MDA-MB-231 breast was -81.1% (active); with RXF 393 renal it was -78.9% (active); with SF-268 CNS it was -79.2% (active); in the assay on SF-295 CNS, -51.3% (active); in the assay with SF-539 CNS, -80.7% (active); in the assay on UACC-257 melanoma it was -18.4% (active). The growth in the assay with M14 melanoma is -82.6% (active).
As for `CC(=O)C1Cc2ccccc2C1=O` (stereo not drawn), the growth was 95.4% in the assay on NCI-H23 lung; 103% with NCI-H226 lung; 89.5% with NCI-H322M lung; 111% in the assay with NCI-H460 lung; 105% with HOP-92 NSCLC; 122% in the assay with NCI-H522 lung. In addition, the growth in the assay with A549/ATCC NSCLC is 106%; in the assay with 786-0 renal, 103%; with COLO 205 colon it was 121%; with DU-145 prostate it was 106%; with K-562 leukemia it was 116%; with MALME-3M melanoma, 94.3%. Besides, the growth is 98.8% in the assay on MDA-MB-231 breast; 103% in the assay with SF-268 CNS; 100% in the assay on SF-295 CNS; 99.6% in the assay on SF-539 CNS; 89.8% in the assay on UACC-257 melanoma; 109% in the assay with M14 melanoma.
